Bioassay records deposited in PubChem by ICCB-Longwood Screening Facility, Harvard Medical School.
Anaer choline gr = blocks anaerobic gram-negative growth on choline; Gram-negative bacterium anaerobic choline minimal medium, absorbance growth; active compounds read low; calls only; 0.2% of 55,000 active; AID 1963822; call rule not given here
* marks the source's active call; other numbers are inactive results; i = inactive; + = active, no number; ! = repeats disagree. This is one part of a sample in which hits are shown more often than they occur.

SMILES	Anaer choline gr
CC(=O)NNC(=O)N1Cc2ccccc2Oc2ccc(Cl)cc21	i
COc1ccc2c(c1)CCc1c-2n[nH]c1C(=O)N1CCC(N(C)CCCN2CCOCC2)CC1	i
COc1ccc(NC(=O)Nc2c(-c3cccnc3)[nH]c3ccccc23)cc1	i
Cc1ccc(-c2noc3ncnc(NCCN(C)C4CCCCC4)c23)cc1	i
Cc1nc2ccccc2c(=O)n1-c1ccc(NC(=O)C(C)Oc2ccccc2)cc1 (stereo unspecified)	i
CC(C)=CCC/C(C)=C/CC/C(C)=C/CSCC(=O)O	+
COc1ccc(OCC(=O)N2CCC3(CC2)Nc2cc(F)ccc2-n2cccc23)cc1	i
Cc1cc(C(=O)N2CCCC2c2c(C)noc2C)no1 (stereo unspecified)	i
COC1C=CO[C@@]2(C)Oc3c(C)c(O)c4c(O)c(c5c(nc6cc(C)ccn65)c4c3C2=O)NC(=O)C(C)=CC=CC(C)C(O)C(C)C(O)C(C)C(OC(C)=O)C1C (stereo partly specified)	i
O=C(Cn1c(=O)nc(-c2ccccc2)c2ccccc21)Nc1ccc(Oc2ccccc2)cc1	i
CCCCN(C)C(=O)c1ccc(-c2nc3ccccc3n(CCC)c2=O)cc1	i
CN1CCN(CCc2ccc(Cl)c(Cl)c2)CC1	+
CCN(CC)S(=O)(=O)c1cccc(C(=O)CN2C(=O)c3ccccc3OC(C)C2=O)c1 (stereo unspecified)	i
Cc1cc(C)c(S(=O)(=O)N2CCN=C2N2CCN(c3ccccc3Cl)CC2)cc1C	i
COc1ccc(OC)c2c1cc1n2CC(C)(C(=O)NC2CCCC2)N(CCN2CCOCC2)C1=O (stereo unspecified)	i
CC(C)C(=O)Nc1ccc2nc(N3CCN(CC(=O)NC(C)(C)C)CC3)cc(C(=O)O)c2c1	i
Cn1ccc2cc(S(=O)(=O)N3CCN(C(=O)Nc4cc(F)ccc4F)CC3)ccc21	i
CC(C)(C)c1ccc(C(=O)NCCc2nc(-c3ccccc3)no2)cc1	i
CC(C)c1ccc(S(=O)(=O)N2CCCC2c2cc(C(C)C)no2)cc1 (stereo unspecified)	i
CC1(C)S[C@@H]2[C@H](NC(=O)Cc3ccccc3)C(=O)N2[C@H]1C(=O)O	i
CN(C)CCC=C1c2ccccc2Sc2ccc(Cl)cc21	+
CCN(C(=O)c1c(C)oc2ncnc(N3CCCCC3)c12)c1cc(C)ccc1C	+
Cc1[nH]c(C)c(S(=O)(=O)N2CCc3ccccc3C2)c1C(=O)N1CCCC1	i
Cc1[nH]c(C)c(S(=O)(=O)N2CCC(C(=O)N3CCc4ccccc43)CC2)c1C(=O)N1CCCCC1	i
O=C(Nc1cnn(-c2ncc(N3CCCC3)cn2)c1)C1CCC1	+
CC(C)N1CCc2c(sc(NC(=O)C3CC3)c2-c2nc3ccccc3s2)C1	+
O=S(=O)(c1ccccc1)N1CCCC1c1ccc(Cl)cc1 (stereo unspecified)	i
